Several values for one entry are separate records, joined by “and”; a condition that tells them apart may be missing. Identical values can stand only once. Activity calls are given as the source filed them. Unless noted, the rule behind the calls is not given here.
Key:
[1] = P. berghei load reduction in hepatocytes – cell-based, HepG2, luciferase luminescence, HepG2 viability, primary screen (AID 624349; in the data active = parasite load remaining mostly below about 12%, no sharp cut-off; inactive = mostly above about 10%;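 note: 100% = mean of DMSO negative control wells on the same plate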); conditions: P. berghei liver stage in HepG2, luciferase luminescence, concentration not given here; parasite load remaining: stronger effect = lower value; viability: measured here: HepG2 viability without parasites
[2] = signal quenchers or enhancers, Cy5 substrate/SSB – biochemical, NIH Clinical Collection, E. coli SSB, artefact control for HCV NS3 helicase inhibitor project (AID 743268); conditions: Cy5-oligo bound E. coli SSB, fluorescence interference
[3] = test system: Hepatitis C virus NS3 helicase; test: blockers of NS3h binding to DNA – biochemical, fluorescence polarization, NIH Clinical Collection, primary screen (AID 743270); conditions: NS3 helicase binding to Cy5-dT15 DNA, stronger effect = higher value, concentration not given here
[4] = biological target: Single-stranded DNA-binding protein (Escherichia coli (strain K12)) (UniProt P0AGE0); test: SSB-ssDNA binding inhibitors – biochemical, fluorescence polarization, NIH Clinical Collection, counter-screen for HCV NS3 helicase inhibitor project (AID 743271; in the data active = inhibition above about 28%); conditions: E. coli SSB-DNA binding, stronger effect = higher value, concentration not given here
[5] = compounds distorting NS3 helicase fluorescence signal – biochemical, NIH Clinical Collection, artefact control for HCV NS3 helicase inhibitor project (AID 743272); conditions: fluorescence interference counterscreen, HCV NS3 helicase assay; stronger effect = lower value;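 note: HCV NS3 helicase with a Cy5 labelled single stranded DNA probe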
[6] = test system: Neuropilin-2 / VEGF-C interaction (human); test: small molecules blocking Neuropilin-2/VEGF-C interaction – biochemical, microplate binding format, z-score (AID 743281); conditions: microplate NRP2/VEGF-C binding assay; stronger effect = lower value
[7] = Wnt pathway potentiators raising nuclear beta-catenin – imaging, WNT3A-conditioned medium, mouse C2C12, NPC library, primary screen (AID 1117326; in the data active = nuclear beta-catenin stimulation mostly above about 4.2%, no sharp cut-off; inactive = mostly below about 10%); conditions: stronger effect = higher value
[8] = stimulators of insulin release from INS-1E, primary screen, cell-based, 5 mM glucose, NPC library (AID 1117329;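 active = compound raises insulin release from rat beta cells at 5 mM glucose, no numeric limit stated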); conditions: rat INS-1E insulin secretion, at 10 µM, stronger effect = higher value
[9] = growth inhibition of GSK3B-pretreated HCT116 cells – cell-based, CellTiter-Glo, 0.2 to 20 µM (AID 1117336;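 active = compounds lowering colon cancer cell viability after pretreatment blocking the GSK3B kinase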); conditions: HCT116 viability after GSK3B inhibitor, at 20 µM, stronger effect = higher value
[10] = inhibition of endothelial tube formation, primary screen, imaging, VEGF stimulated, CD31 staining, tube area, NPC library (AID 1117340;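 active = compound that reduces growth-factor-driven endothelial tube area in a mixed cell culture, no cutoff stated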); conditions: VEGF-stimulated ADSC/ECFC co-culture, at 10 µM, stronger effect = higher value
[11] = GLP1 release stimulators, primary, NCI-H716, NPC library (AID 1117341;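 active = compound raises GLP1 secretion from the human gut endocrine cells, with no numeric limit stated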); conditions: NCI-H716 cells, at 10 µM, stronger effect = higher value
[12] = HCT116 colon cancer cell growth inhibition, primary screen, CellTiter-Glo luminescence, NPC library (AID 1117342;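 active = compounds that lower survival of HCT116 colon cancer cells in the luminescence readout, no numeric limit stated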); conditions: at 20 µM (top of the series)
[13] = reduced SW480 viability measured with CellTiter-Glo, NPC library, primary (AID 1117343;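 active = compounds that lower viability of the colon cancer cells in the luminescence readout, with no numeric limit stated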); conditions: CellTiter-Glo luminescence; at 20 µM (top of the series)
[14] = NPC library primary testing for decreased DLD-1 cell viability via CellTiter-Glo (AID 1117346;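 active = compounds that lower survival of DLD-1 colon cancer cells in the luminescence readout, no cutoff given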); conditions: DLD-1 viability, CellTiter-Glo luminescence; at 20 µM (top of the series)

Row | Compound | parasite load remaining [1] | viability [1] | fluorescence ratio [2] | inhibition [3] | inhibition [4] | fluorescence ratio [5] | z-score [6] | nuclear beta-catenin stimulation ([7]; at 10 µM) | nuclear beta-catenin stimulation ([7]; stimulation, at 2 µM) [%] | insulin secretion stimulation [8] | viability decrease [9] | tube area decrease [10] | GLP1 secretion stimulation [11] | inhibition of viability [12] | viability decrease (inhibition) [13] | viability decrease (inhibition) [14] | outcome [6]
1 | CC(c1cc2ccccc2s1)N(O)C(N)=O (stereo not drawn) | 58.4% (inactive) and 101% (inactive) and 41.5% (inactive) | 101% and 79.1% and 102% | 1.02 (inactive) | 2.77% (inactive) | -0.87% (inactive) | 1.01 (inactive) | -0.124 (inactive) | 0.1% (inactive) | 0.8 | -0.1% (inactive) | -6.5% (inactive) | -39.9% (inactive) | -1.4% (inactive) | -15.9% (inactive) | 9.4% (inactive) | -3.8% (inactive) | –
2 | COc1cc(OC)c(C(=O)CCCN2CCCC2)c(OC)c1 | 144% (inactive) and 82.2% (inactive) and 102% (inactive) | 95.2% and 73.3% and 68.5% | 1.02 (inactive) | -3.56% (inactive) | -3.95% (inactive) | 0.97 (inactive) | -0.505 (inactive) | 1.1% (inactive) | 0.3 | -1% (inactive) | -39.3% (inactive) | 17.2% (inactive) | 0.3% (inactive) | -8% (inactive) | 0.7% (inactive) | -31.7% (inactive) | –
3 | COc1cc(C)c(Cc2cnc(N)nc2N)cc1OC | 28% (inactive) | 73.1% | 1.02 (inactive) | 1.98% (inactive) | 2.21% (inactive) | 0.95 (inactive) | -0.323 (inactive) | -0.5% (inactive) | 0.4 | 1.7% (inactive) | -7.75% (inactive) | 11.1% (inactive) | 0.8% (inactive) | 6.8% (inactive) | 11.5% (inactive) | -5.75% (inactive) | –
4 | CC(=O)Oc1ccccc1C(=O)Nc1ncc([N+](=O)[O-])s1 | 0.07% (inactive) | 55.1% | 1 (inactive) | 2.77% (inactive) | 4.52% (inactive) | 1 (inactive) | -0.0903 (inactive) | 13.9% (inactive) | 2 | -1.8% (inactive) | 106% (active) | 110% (active) | 2.9% (inactive) | 107% (active) | 120% (active) | 95.2% (active) | –
5 | CN(CCCN1c2ccccc2CCc2ccccc21)CC(=O)c1ccc(Cl)cc1 | 66.2% (inactive) | 68.6% | 0.86 (inactive) | 7.52% (inactive) | 2.98% (inactive) | 1.21 (active) | – | 1.2% (inactive) | -1.4 | 10.9% (inactive) | 6.7% (inactive) | 29.2% (inactive) | 4.6% (inactive) | 33.2% (inactive) | 84.8% (active) | 39% (inactive) | inactive
6 | Cc1nc2ccc(CN(C)c3ccc(C(=O)N[C@@H](CCC(=O)O)C(=O)O)s3)cc2c(=O)[nH]1 | 12.1% (inactive) | 89.6% | 0.88 (inactive) | -4.59% (inactive) | 17.7% (inactive) | 0.88 (inactive) | – | 61.4% (active) | 62.4 | -5.7% (inactive) | 83.7% (active) | 62.5% (active) | 1% (inactive) | 78.2% (active) | 117% (active) | 56.2% (active) | inactive
7 | CCCc1c(OCCCCc2nn[nH]n2)ccc(C(C)=O)c1O | 103% (inactive) | 65.9% | 1.03 (inactive) | 5.15% (inactive) | -3.18% (inactive) | 0.98 (inactive) | 0.174 (inactive) | 0.3% (inactive) | 1.2 | -0.7% (inactive) | 49.9% (inactive) | 15.6% (inactive) | 6.3% (inactive) | 54.3% (active) | 29.7% (inactive) | 27.7% (inactive) | –
8 | CCN1CCN(c2cc3c(cc2F)c(=O)c(C(=O)O)cn3C2CC2)CC1 | 29.1% (inactive) and 34.1% (inactive) and 1.73% (inactive) | 97.4% and 66.5% and 68.5% | 1 (inactive) | 0.66% (inactive) | 0.39% (inactive) | 0.97 (inactive) | -0.441 (inactive) | 0.9% (inactive) | 0.3 | -0.15% (inactive) | 38% (inactive) | 8.4% (inactive) | 0.4% (inactive) | 36.2% (inactive) | 11.7% (inactive) | -6.2% (inactive) | –
